Cytotoxicity call data for 14 compounds are collected here from the antibiotic and cytotoxicity screens of Wong et al. (2023).

SMILES strings stand for the structures. Out of some 39,000 compounds screened, about 1,500 (3.8%) were called active. What follows is part of a selection rich in actives, with near analogues and random picks from the rest.

The experiment has as its system HSkMC (human skeletal muscle cells). As to the kind of experiment: cytotoxicity call (relative viability < 0.9). The note with it: 10 µM.
Consider `COCC(=O)N(C)C[C@H]1Oc2cc(C#C[C@H](C)O)ccc2S(=O)(=O)N([C@@H](C)CO)C[C@@H]1C`, for which the cytotoxicity call is “inactive”. To `NC[C@@H](CO)Cc1ccsc1` belongs “inactive”; to `COC[C@@H](C)NC(=O)C1CN(C(C)=O)C1`, “inactive”; to `Cc1noc(C)c1S(=O)(=O)Nc1ccc2c(c1)C(=O)N([C@@H](C)CO)C[C@H](C)[C@H](CN(C)S(=O)(=O)c1cn(C)cn1)O2`, “inactive”.

With `C[C@@H]1CN([C@@H](C)CO)C(=O)c2cc(NC(=O)Nc3ccccc3)ccc2O[C@@H](C)CCCCO[C@@H]1CN(C)Cc1ccc(C(F)(F)F)cc1`, the cytotoxicity call is “inactive”. On to `C[C@@H]1CN([C@@H](C)CO)C(=O)c2cc(NC(=O)Nc3ccc(C(F)(F)F)cc3)ccc2O[C@H]1CN(C)Cc1ccc(C(=O)Nc2ccccc2N)cc1`, for which the cytotoxicity call is “inactive”. As to `O=C(CN1CCOCC1)N[C@H]1CC[C@H](CCNC(=O)C2CCCCC2)O[C@H]1CO`, the cytotoxicity call is “inactive”. For `Cc1ccc(S[C@]2(C(=O)NCc3ccccc3)CC(=O)N(Cc3cc(C(F)(F)F)cc(C(F)(F)F)c3)[C@@H]2c2ccc(CO)cc2)cc1`, the cytotoxicity call is “inactive”. Take `C[C@@H]1CN([C@H](C)CO)C(=O)c2cc(NS(=O)(=O)c3ccc(Cl)cc3)ccc2O[C@@H](C)CCCCO[C@@H]1CN(C)Cc1ccc(C(=O)O)cc1`: the cytotoxicity call is “inactive”.

With `C[C@H]1CCCCO[C@H](CN(C)Cc2ccc3c(c2)OCO3)[C@@H](C)CN([C@@H](C)CO)C(=O)c2cc(NC(=O)Nc3cccc4ccccc34)ccc2O1`, the cytotoxicity call is “inactive”. To `C[C@H](CO)N1C[C@H](C)[C@H](CN(C)S(C)(=O)=O)OCCCC[C@H](C)Oc2ccc(NS(=O)(=O)c3ccc(F)cc3)cc2C1=O` belongs “inactive”; to `CC(=O)NCC(=O)N1CCC2(CC1)CN(c1cnn(C)c1)C(=O)CO2`, “inactive”. Take `C[C@H](CO)N1C[C@H](C)[C@H](CN(C)Cc2ccc(F)cc2)Oc2cc(C#CC(C)(C)O)ccc2S1(=O)=O`: the cytotoxicity call is “inactive”. With `CC1(C)CC[C@]2(C(=O)O[C@@H]3O[C@H](CO[C@@H]4O[C@H](CO)[C@@H](O)[C@H](O)[C@H]4O)[C@@H](O)[C@H](O)[C@H]3O)CC[C@]3(C)C(=CC[C@H]4[C@@]5(C)CC[C@H](O[C@@H]6OC[C@H](O)[C@H](O)[C@H]6O)C(C)(C)[C@@H]5CC[C@]43C)[C@@H]2C1`, the cytotoxicity call was “inactive”.
